Activity calls are given as the source filed them. The calls were made as follows: active = hit-call score of the fitted dose curve at least 0.9, where 1 is the maximum; inactive = score below 0.9.
How the values were obtained:
[1] = read-out: Urokinase-type plasminogen activator receptor (uPAR), PLAUR (gene 5329); test: BSK_4H_uPAR: BioMAP Diversity Plus: 4H Assay for Urokinase-type plasminogen activator receptor (uPAR) Biomarker Activity (AID 2283030); details: primary human endothelial cells (HUVEC); actives raise or lower the signal
Outline: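 Endpoint derived via bidirectional curve fitting against DMSO baseline; readout was ELISA detection of uPAR on umbilical vein endothelial cells at 24 h post-treatment, with SRB-stained parallel cultures assessing cytotoxicity.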

[2] = read-out: Vascular endothelial growth factor receptor 2 (Homo sapiens) (UniProt P35968); test: BSK_4H_VEGFRII: BioMAP Diversity Plus: 4H Assay for Vascular endothelial growth factor receptor 2 (VEGFR2) Biomarker Activity (AID 2283031); details: primary human endothelial cells (HUVEC); actives raise or lower the signal;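 as to AC50: cell-surface VEGFR2 protein level quantified by ELISA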
Outline: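 In this multiplexed HUVEC system, biomarker ELISA was performed after 24 h chemical exposure. Parallel SRB staining (TCA fixation, 560 nm) tracked cytotoxicity; DMSO served as baseline.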

[3] = read-out: Human Leukocyte Antigen - DR isotype (HLADR), HLA-DRA (gene 3122); test: BSK_BE3C_HLADR: BioMAP Diversity Plus: BE3C Assay for Human Leukocyte Antigen - DR isotype (HLADR) Biomarker Activity (AID 2283032); details: primary human bronchial epithelial cells; actives raise or lower the signal
Outline: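 BioMAP BE3C format: human bronchial epithelium, 24 h compound treatment, ELISA detection of HLA-DR, with bidirectional analysis relative to DMSO.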

[4] = read-out: Vascular cell adhesion molecule 1 (VCAM1), VCAM1 (gene 7412); test: BSK_4H_VCAM1: BioMAP Diversity Plus: 4H Assay for Vascular cell adhesion molecule 1 (VCAM1) Biomarker Activity (AID 2283033); details: primary human endothelial cells (HUVEC); actives raise or lower the signal
Outline: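 In this human endothelial (HUVEC) system, biomarker ELISA was run 24 h after compound addition, and total protein in parallel wells was assessed by SRB at 560 nm; DMSO served as negative control.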

[5] = read-out: Interferon-gamma inducible Protein 10 (IP10), CXCL10 (gene 3627); test: BSK_BE3C_IP10: BioMAP Diversity Plus: BE3C Assay for Interferon-gamma inducible Protein 10 (IP10) Biomarker Activity (AID 2283034); details: primary human bronchial epithelial cells; actives raise or lower the signal
Outline: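 BE3C cells (human bronchial epithelial, primary); 24 h exposure; ELISA for IP-10; DMSO-referenced bidirectional fit.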

[6] = read-out: Monokine induced gamma interferon (MIG), CXCL9 (gene 4283); test: BSK_BE3C_MIG: BioMAP Diversity Plus: BE3C Assay for Monokine induced gamma interferon (MIG) Biomarker Activity (AID 2283035); details: primary human bronchial epithelial cells; actives raise or lower the signal;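 also: MIG protein measured by ELISA in BE3C cultures after 24 h of dosing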
Outline: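 Dose cells (human primary bronchial epithelial), incubate 24 h, quantify MIG by ELISA, then fit concentration–response in both directions relative to DMSO control.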

[7] = read-out: Transforming growth factor beta 1 (TGFb1), TGFB1 (gene 7040); test: BSK_BE3C_TGFb1: BioMAP Diversity Plus: BE3C Assay for Transforming growth factor beta 1 (TGFb1) Biomarker Activity (AID 2283036;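 also: TGF-b1 protein level measured by ELISA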); details: primary human bronchial epithelial cells; actives raise or lower the signal
Outline: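 TGF-b1 measured via ELISA, 24 h after chemical dosing of human bronchial epithelial cells (BE3C). Overt cytotoxicity assessed in parallel by SRB (0.1%, TCA-fixed, 560 nm); analysis bidirectional relative to DMSO.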

[8] = read-out: Plasminogen activator inhibitor-1 (PAI1), SERPINE1 (gene 5054); test: BSK_BE3C_PAI1: BioMAP Diversity Plus: BE3C Assay for Plasminogen activator inhibitor-1 (PAI1) Biomarker Activity (AID 2283037); details: primary human bronchial epithelial cells; actives raise or lower the signal
Outline: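 In this multiplexed primary-cell system, bronchial epithelial cells receive test chemical and are sampled at 24 h. PAI-1 is read by ELISA, with DMSO serving as negative control for bidirectional fitting.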

[9] = read-out: urokinase plasminogen activator (uPA), PLAU (gene 5328); test: BSK_BE3C_uPA: BioMAP Diversity Plus: BE3C Assay for urokinase plasminogen activator (uPA) Biomarker Activity (AID 2283038); details: primary human bronchial epithelial cells; actives raise or lower the signal;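 also: uPA protein level quantified by ELISA in cell cultures; uPA read one day after compound addition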
Outline: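 Using confluent primary human lung bronchial epithelial cultures, we dosed chemicals, waited 24 h, then ran a uPA ELISA, fitting bidirectionally against DMSO.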

[10] = read-out: Urokinase-type plasminogen activator receptor (uPAR), PLAUR (gene 5329); test: BSK_BE3C_uPAR: BioMAP Diversity Plus: BE3C Assay for Urokinase-type plasminogen activator receptor (uPAR) Biomarker Activity (AID 2283039); details: primary human bronchial epithelial cells; actives raise or lower the signal
Outline: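 Chemically treated human bronchial epithelial cells (lung primary) are assayed for uPAR by ELISA after 24 h, with data fitted in both directions using DMSO as negative control.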

Measured: AC50

C#CC(C)(C)NC(=O)c1cc(Cl)cc(Cl)c1
active: [3] 4.39 µM | [5] 14.9 µM
inactive: all other assays above

Nc1c(Cl)cc([N+](=O)[O-])cc1Cl
active: [3] 12.6 µM
not listed: [9]
inactive: all other assays above

CCCCOC(=O)[C@@H](C)Oc1ccc(Oc2ccc(C#N)cc2F)cc1
active: [10] 0.811 µM
not listed: [9]
inactive: all other assays above

CNC(=O)Oc1cccc2c1OC(C)(C)O2
active: [4] 20 µM
not listed: [9]
inactive: all other assays above

CCOP(=O)(OCC)Oc1cc(C)nc(C(C)C)n1
not listed: [9]
inactive: all other assays above

CN(C)NC(=O)CCC(=O)O
not listed: [9]
inactive: all other assays above

C=C(C)[C@H]1Cc2c(ccc3c2O[C@@H]2COc4cc(OC)c(OC)cc4[C@@H]2C3=O)O1
inactive: [6] | [7] | [8] | [10]
active: [1] 4.41 µM | [2] 3.97 µM | [3] 6.33 µM | [4] 8.68 µM | [5] 20 µM

CC(COc1ccc(Oc2ccccc2)cc1)Oc1ccccn1 (stereo not drawn)
not listed: [9]
inactive: all other assays above

CC1=NNC(=O)N(/N=C/c2cccnc2)C1
not listed: [9]
inactive: all other assays above

CSC1=N[C@@](C)(c2ccccc2)C(=O)N1Nc1ccccc1
active: [4] 9.4 µM
not listed: [9]
inactive: all other assays above

CCOP(=O)(NC(C)C)Oc1ccc(SC)c(C)c1 (stereo not drawn)
active: [10] 5.54 µM
not listed: [9]
inactive: all other assays above

CCC(CC)Nc1c([N+](=O)[O-])cc(C)c(C)c1[N+](=O)[O-]
active: [4] 20 µM
not listed: [9]
inactive: all other assays above

CCOP(=S)(OCC)Oc1cc(C)nc(C(C)C)n1
not listed: [9]
inactive: all other assays above

CCOP(=S)(Oc1cnc(C(C)(C)C)nc1)OC(C)C (stereo not drawn)
active: [2] 31.9 µM | [4] 36.8 µM
not listed: [9]
inactive: all other assays above

CCOP(=O)(SC(C)CC)N1CCSC1=O (stereo not drawn)
not listed: [9]
inactive: all other assays above

CC1(C(=O)Nc2ccc(O)c(Cl)c2Cl)CCCCC1
not listed: [9]
inactive: all other assays above

CC(C)=CC1C(C(=O)OCN2C(=O)C3=C(CCCC3)C2=O)C1(C)C (stereo not drawn)
active: [1] 8.64 µM | [3] 20 µM
not listed: [9]
inactive: all other assays above

O=c1ccc(=O)[nH][nH]1
not listed: [9]
inactive: all other assays above
